Experiment [1] in a line: qHTS assay to identify small molecule antagonists of the glucocorticoid receptor (GR) signaling pathway - cell viability counter screen (AID 720693). Also: nearly all actives have a fitted effect of over 55% in size. Also: potency is read from the fitted curve at half-maximal effect. For orientation: Quantitative high-throughput screening tests each substance at several concentrations.
Experiment [2] can be described thus: qHTS assay for identifying genotoxic compounds that show differential cytotoxicity against isogenic chicken DT40 cell lines with known DNA damage response pathways - wild type cell line (AID 743012). Also: nearly all actives have a fitted effect of over 60% in size. Also: potency is read from the fitted curve at half-maximal effect. The essentials: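 Cytotoxicity in repair-proficient parental chicken DT40 cells serves as the comparator for Rad54/Ku70- and Rev3-deficient lines. Cells were exposed to compounds for 40 h at 37 C/5% CO2, and ATP-based luminescence (CellTiter-Glo) measured viability.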

Experiment [3] is described as follows: qHTS assay for identifying genotoxic compounds that show differential cytotoxicity against isogenic chicken DT40 cell lines with known DNA damage response pathways - Rev3 mutant cell line (AID 743014). Also: nearly all actives have a fitted effect of over 55% in size. Also: potency is read from the fitted curve at half-maximal effect.
Experiment [4] in a line: qHTS assay for identifying genotoxic compounds that show differential cytotoxicity against isogenic chicken DT40 cell lines with known DNA damage response pathways - Rad54/Ku70 mutant cell line (AID 743015). Also: nearly all actives have a fitted effect of over 60% in size. Also: potency is read from the fitted curve at half-maximal effect.
Experiment [5] in a line: qHTS assay to identify small molecule antagonists of the androgen receptor (AR) signaling pathway - cell viability counter screen (AID 743033; also: nearly all actives have a fitted effect of over 45% in size; also: potency is read from the fitted curve at half-maximal effect).
Experiment [6] concerns the target Androgen receptor (Homo sapiens) (UniProt P10275). Nature of the experiment: qHTS assay to identify small molecule agonists of the androgen receptor (AR) signaling pathway (AID 743036; active = well fitted activation curve with a large enough effect in the signal ratio in the repeat runs, with a control signal flat, not every such curve was filed as active; inconclusive = weak or mixed curves, or effect the other way; inactive = no such curve, though single readings can be large or run the other way; the % refers to the signal ratio). In a few lines: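 In this Tox21 qHTS, 2,000 HEK293 AR-bla cells per well were incubated with compounds for 16 h at 37C and 5% CO2. Fluorescence intensity was recorded 2 h after adding LiveBLAzer B/G FRET substrate at room temperature.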

Experiment [7] shares this target. Nature of the experiment: qHTS assay to identify small molecule agonists of the androgen receptor (AR) signaling pathway using the MDA cell line (AID 743040; also: nearly all actives have a fitted effect of over 20% in size). Particulars: MDA-kb2 AR-luc cells, MMTV luciferase, 16 h, stronger effect = higher value. In a few lines:
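Cell-based luciferase reporter: MDA-kb2, MMTV promoter (AR + GR response elements). 16 h compound exposure at 37C; ONE-Glo, 30 min RT, luminescence.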

Experiment [8] has the same target. Nature of the experiment: qHTS assay to identify small molecule antagonists of the androgen receptor (AR) signaling pathway using the MDA cell line (AID 743042; also: nearly all actives have a fitted effect of over 55% in size; also: potency is read from the fitted curve at half-maximal effect). The essentials: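 MDA-kb2 cells (human breast carcinoma, stably carrying an MMTV-luciferase reporter responsive to AR and GR) were plated at 3,000 cells/well and preincubated 5 hr at 37C, then given compound plus R1881 agonist for 16 h. ONE-Glo luminescence was read.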

A short description of experiment [9]: qHTS assay to identify small molecule antagonists of the thyroid receptor (TR) signaling pathway - cell viability counter screen (AID 743064). Also: nearly all actives have a fitted effect of over 50% in size. Also: potency is read from the fitted curve at half-maximal effect. In a few lines:
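Counter screen for cytotoxicity: compound plus T3 (1 nM final) on GH3.TRE-Luc cells, 23.5 h at 37 °C, then fluorescence viability readout with CellTiter-Fluor.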

Experiment [10] deals with thyroid hormone receptor (rat, GH3 cells). Nature of the experiment: qHTS assay to identify small molecule agonists of the thyroid receptor (TR) signaling pathway (AID 743066; calls by dose curve).
The target in experiment [11] is Estrogen receptor (Homo sapiens) (UniProt P03372). Nature of the experiment: qHTS assay to identify small molecule antagonists of the estrogen receptor alpha (ER-alpha) signaling pathway (AID 743069; active = well fitted curve in the direction sought with a large enough effect in the signal ratio in the repeat runs, not every such curve was filed as active; inconclusive = weak or mixed curves, or effect the other way; inactive = no such curve, though single readings can be large or run the other way; the % refers to the signal ratio). The essentials: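 A 17beta-estradiol challenge was applied right after compound transfer to ER-alpha-UAS-bla HEK293 cells previously kept in charcoal-stripped serum. Plates stood 18 hr at 37C and 5% CO2; fluorescence was read following 2 hr FRET substrate loading at room temperature.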

A short description of experiment [12]: qHTS assay to identify small molecule antagonists of the estrogen receptor alpha (ER-alpha) signaling pathway - cell viability counter screen (AID 743074; calls by dose curve;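 also: HEK293 cells carrying ER-alpha-UAS-bla reporter stimulated with 17beta-estradiol; nearly all actives have a fitted effect of over 45% in size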; also: potency is read from the fitted curve at half-maximal effect).
Experiment [13] has as its target Estrogen receptor (Homo sapiens) (UniProt P03372). Nature of the experiment: qHTS assay to identify small molecule agonists of the estrogen receptor alpha (ER-alpha) signaling pathway (AID 743075; calls by dose curve;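 also: HEK293 GripTite cells with ER-alpha and UAS-driven beta-lactamase reporter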; also: potency is read from the fitted curve at half-maximal effect).
The target is the same in experiment [14]. Nature of the experiment: qHTS assay to identify small molecule agonists of the estrogen receptor alpha (ER-alpha) signaling pathway using the BG1 cell line (AID 743079). Also: nearly all actives have a fitted effect of over 20% in size. Also: potency is read from the fitted curve at half-maximal effect. The following applies: BG1Luc4E2 cells, ERE-luciferase agonist, 22 h; activation: at 70.3 µM (top of the series) unless noted.
The nature of experiment [15]: qHTS assay to identify small molecule antagonists of the estrogen receptor alpha (ER-alpha) signaling pathway using the BG1 cell line - cell viability counter screen (AID 743081).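 Also: compound given together with 17beta-estradiol as the ER stimulus; nearly all actives have a fitted effect of over 45% in size.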 Also: potency is read from the fitted curve at half-maximal effect.
The next experiment concerns the target Aromatase (Homo sapiens) (UniProt P11511). Nature of the experiment: qHTS assay to identify aromatase inhibitors (AID 743083). Also: nearly all actives have a fitted effect of over 55% in size. Also: potency is read from the fitted curve at half-maximal effect.
The nature of experiment [16]: qHTS assay to identify small molecule antagonists of the androgen receptor (AR) signaling pathway using the MDA cell line - cell viability counter screen (AID 743041; also: nearly all actives have a fitted effect of over 45% in size; also: potency is read from the fitted curve at half-maximal effect). In a few lines: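 In this qHTS counter assay, fluorescence intensity after CellTiter-Fluor addition indicated viability of MDA-kb2 AR-luc cells given compounds and R1881 for 16 h at 37C.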
A short description of experiment [17]: qHTS assay to identify small molecule antagonists of the estrogen receptor alpha (ER-alpha) signaling pathway using the BG1 cell line (AID 743080; calls by dose curve;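 also: BG1 cells stimulated with 17beta-estradiol alongside compound; nearly all actives have a fitted effect of over 25% in size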). The essentials: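 Readout is ONE-Glo luminescence, taken 30 min at room temperature after reagent addition, preceded by a CellTiter-Fluor viability read; BG1-Luc-4E2 cells had received compound and 17beta-estradiol for 21.5 h at 37 C.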

Experiment [18] is described as follows: qHTS assay to identify small molecule antagonists of the thyroid receptor (TR) signaling pathway (AID 743065). Also: nearly all actives have a fitted effect of over 55% in size. Also: potency is read from the fitted curve at half-maximal effect. In a few lines: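 GH3.TRE-Luc rat pituitary cells carrying two TR response elements driving luciferase were plated for 4 h, given compound plus 1 nM T3 (final), and incubated 23.5 h at 37 C. ONE-Glo luminescence measured reporter inhibition; CellTiter-Fluor fluorescence tracked cytotoxicity.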

The target of experiment [19] is Androgen receptor (Homo sapiens) (UniProt P10275). Nature of the experiment: qHTS assay to identify small molecule antagonists of the androgen receptor (AR) signaling pathway (AID 743035; active = well fitted inhibition curve with a large enough effect in the signal ratio in the repeat runs, not every such curve was filed as active; inconclusive = weak or mixed curves, or effect the other way; inactive = no such curve, though single readings can be large or run the other way; the % refers to the signal ratio; also: potency is read from the fitted curve at half-maximal effect). In a few lines: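 Steps: seed AR-UAS-bla GripTite HEK293 cells, incubate 4 h at 37C; pin in test compound, then add agonist R1881; incubate 16 h at 37C; add LiveBLAzer B/G FRET substrate, 2 h at room temperature; read fluorescence.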

The structures appear in SMILES notation. Several values for one entry are separate records, joined by “and”; a condition that tells them apart may be missing. Equal entries are not always repeated. More than one record can exist for a structure, and the calls need not agree. Activity calls are given as the source filed them. Unless noted, calls follow the shape of the dose curve; as a rule, active = well fitted curve in the direction sought with a large enough effect in the repeat runs; inconclusive = weak or mixed curves; inactive = no such curve, though single readings can be large; an effect the other way counts as inactive or inconclusive.
% is scaled to controls: 0 for no effect and ±100 for the full control effect.

Chain of Androgen receptor (Homo sapiens) (P10275 whole entry, looked up): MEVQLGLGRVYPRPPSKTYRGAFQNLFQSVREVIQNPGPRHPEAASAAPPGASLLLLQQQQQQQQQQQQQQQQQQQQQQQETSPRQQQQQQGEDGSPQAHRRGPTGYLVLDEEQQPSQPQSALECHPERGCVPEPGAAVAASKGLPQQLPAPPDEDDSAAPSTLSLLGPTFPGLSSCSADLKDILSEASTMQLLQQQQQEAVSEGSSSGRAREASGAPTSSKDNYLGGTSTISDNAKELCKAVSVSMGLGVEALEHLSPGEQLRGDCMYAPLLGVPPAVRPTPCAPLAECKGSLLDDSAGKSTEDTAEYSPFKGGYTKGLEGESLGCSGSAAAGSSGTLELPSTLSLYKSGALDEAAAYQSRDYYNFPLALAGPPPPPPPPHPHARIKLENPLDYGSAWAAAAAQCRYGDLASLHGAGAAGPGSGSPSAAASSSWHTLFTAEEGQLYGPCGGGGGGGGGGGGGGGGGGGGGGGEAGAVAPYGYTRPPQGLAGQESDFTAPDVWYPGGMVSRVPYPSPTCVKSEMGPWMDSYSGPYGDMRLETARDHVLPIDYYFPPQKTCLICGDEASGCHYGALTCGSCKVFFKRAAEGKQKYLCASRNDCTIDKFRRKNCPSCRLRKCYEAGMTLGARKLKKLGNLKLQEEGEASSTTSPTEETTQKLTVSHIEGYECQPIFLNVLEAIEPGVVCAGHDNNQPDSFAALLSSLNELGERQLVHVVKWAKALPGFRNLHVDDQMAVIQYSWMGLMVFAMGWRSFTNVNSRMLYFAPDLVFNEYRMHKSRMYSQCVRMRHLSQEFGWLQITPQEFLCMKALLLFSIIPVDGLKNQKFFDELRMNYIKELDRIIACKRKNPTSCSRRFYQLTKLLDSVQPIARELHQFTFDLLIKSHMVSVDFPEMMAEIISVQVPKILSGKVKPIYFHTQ
Chain of Aromatase (Homo sapiens) (P11511 whole entry, looked up): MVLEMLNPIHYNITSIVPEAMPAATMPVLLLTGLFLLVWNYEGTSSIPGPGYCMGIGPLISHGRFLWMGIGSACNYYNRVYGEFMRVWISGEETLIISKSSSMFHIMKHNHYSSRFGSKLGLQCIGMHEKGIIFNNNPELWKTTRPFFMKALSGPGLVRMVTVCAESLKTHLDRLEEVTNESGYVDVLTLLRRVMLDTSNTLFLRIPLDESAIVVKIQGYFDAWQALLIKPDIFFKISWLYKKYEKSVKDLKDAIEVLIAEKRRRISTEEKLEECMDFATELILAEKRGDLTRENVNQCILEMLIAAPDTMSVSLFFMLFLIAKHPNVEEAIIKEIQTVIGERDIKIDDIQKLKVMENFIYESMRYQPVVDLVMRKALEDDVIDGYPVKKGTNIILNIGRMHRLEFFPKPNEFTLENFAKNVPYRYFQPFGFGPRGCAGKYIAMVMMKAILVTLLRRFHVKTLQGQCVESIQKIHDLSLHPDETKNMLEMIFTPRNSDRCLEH
Chain of Estrogen receptor (Homo sapiens) (P03372 whole entry, looked up): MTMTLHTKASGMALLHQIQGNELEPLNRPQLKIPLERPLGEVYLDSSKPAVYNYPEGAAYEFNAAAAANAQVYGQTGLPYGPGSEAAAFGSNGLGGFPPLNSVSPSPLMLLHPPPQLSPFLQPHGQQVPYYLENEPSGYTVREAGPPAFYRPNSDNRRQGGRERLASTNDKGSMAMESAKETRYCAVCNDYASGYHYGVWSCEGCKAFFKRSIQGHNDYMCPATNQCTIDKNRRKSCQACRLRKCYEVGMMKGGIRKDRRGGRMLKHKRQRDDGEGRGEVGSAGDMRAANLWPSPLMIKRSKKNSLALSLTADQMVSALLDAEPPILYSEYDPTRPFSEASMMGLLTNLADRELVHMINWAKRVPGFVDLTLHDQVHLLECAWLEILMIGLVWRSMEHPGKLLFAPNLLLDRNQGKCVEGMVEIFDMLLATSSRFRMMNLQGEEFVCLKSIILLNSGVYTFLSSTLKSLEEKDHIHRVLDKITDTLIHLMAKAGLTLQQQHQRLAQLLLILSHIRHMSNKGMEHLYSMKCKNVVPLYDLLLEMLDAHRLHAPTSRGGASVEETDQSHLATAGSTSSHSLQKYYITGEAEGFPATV

As for `CC1=C(C(=O)Nc2ccccc2)SCCO1`, the Potency result in experiment [1], in experiment [5], in experiment [6], in [8], in experiment [9] and in experiment [10] was “inactive” throughout. For the same molecule, the Potency entry (in experiment [11]; in [12]; in experiment [13]; in experiment [15]; in the experiment with Aromatase (Homo sapiens)) was “inactive” each time. Also, the Potency was 62.1 µM (active) and 17.2 µM (active) in experiment [2]; 24.7 µM (active) and 12.2 µM (active) in experiment [3]; 62.1 µM (active) and 19.3 µM (active) in [4]; 31.1 µM (active) and 27.3 µM (active) in [14]. The figures for the activity change in experiment [7] (at 70.3 µM (top of the series)) and in experiment [7] (at 95 µM (top of the series)) were 4% (inactive) and 0.0315% (inactive), respectively.

In the case of `CC1(C)Cc2cccc(O)c2O1`, the Potency result in experiment [1], in experiment [2], in experiment [3], in experiment [4], in experiment [5] and in experiment [16] was “inactive” each time. In addition, the Potency result in experiment [9], in experiment [10], in experiment [11], in [12], in experiment [13] and in experiment [14] was “inactive” throughout. Besides, the Potency result (in experiment [17]; in experiment [15]; in the experiment with Aromatase (Homo sapiens)) was “inactive” in each case.

Take `CCOP(=S)(OCC)SCSC(C)(C)C`: the Potency result in experiment [1], in experiment [2], in experiment [3], in experiment [4], in [5] and in experiment [16] was “inactive” each time. Moreover, the Potency result in [9], in experiment [10], in experiment [11], in experiment [12], in experiment [13] and in [14] was “inactive” throughout. In addition, the Potency result (in [17]; in experiment [15]; with Aromatase (Homo sapiens)) was “inactive” each time.

Turning to `Oc1ccc(Cl)cc1Cl`, the Potency result in [1], in experiment [2], in [3], in experiment [4], in experiment [5] and in [16] was “inactive” each time. Besides, the Potency result in [9], in [18], in experiment [10], in [11], in experiment [13] and in [14] was “inactive” throughout. Moreover, the Potency entry (in experiment [17]; in [15]; with Aromatase (Homo sapiens)) was “inactive” in each case.

Regarding `Clc1cccc(C(Cl)(Cl)Cl)n1`, the Potency entry in experiment [1], in experiment [2], in experiment [3], in experiment [4], in [5] and in experiment [19] was “inactive” throughout. The Potency entry in experiment [6], in experiment [8], in experiment [9], in [18], in experiment [10] and in [11] was “inactive” throughout. Further, the Potency entry (in experiment [12]; in experiment [13]; in experiment [14]; in experiment [17]; in experiment [15]; in the experiment with Aromatase (Homo sapiens)) was “inactive” each time. For the same molecule, in experiment [7] (at 70.3 µM (top of the series)), the activity change was 0.42% (inactive) and 1.19% (inactive).

For `Clc1ccccc1-c1nnc(-c2ccccc2Cl)nn1`, the Potency entry in experiment [1], in experiment [2], in [3], in experiment [4], in [5] and in [16] was “inactive” in each case. Further, the Potency entry in experiment [9], in experiment [18], in [10], in [12], in [13] and in experiment [15] was “inactive” throughout. In addition, the Potency entry with Aromatase (Homo sapiens) is “inactive”. Moreover, the Potency in experiment [14] was 27.1 µM (active) and 43.1 µM (active).

For `CCOP(=S)(OCC)SCn1c(=O)oc2cc(Cl)ccc21`, the Potency entry in [1], in [5], in [16], in [9], in experiment [10] and in experiment [11] was “inactive” in each case. For the same molecule, the Potency result in experiment [12], in experiment [13], in experiment [14], in [17] and in experiment [15] was “inactive” in each case. Moreover, the Potency in experiment [2] was 27.3 µM (active); in experiment [3], 32.9 µM (active) and 27.3 µM (active); in experiment [4], 46.4 µM (active) and 30.6 µM (active); in [18] it was 68.6 µM (active); in the experiment with Aromatase (Homo sapiens) it was 65.6 µM (active).

As to `Cc1ccc([N+](=O)[O-])cc1`, the Potency result in [1], in [2], in [3], in experiment [4], in experiment [5] and in experiment [16] was “inactive” in each case. Also, the Potency entry in [9], in experiment [18], in [10], in [11], in experiment [13] and in [14] was “inactive” each time. In addition, the Potency entry (in [17]; in [15]; in the experiment with Aromatase (Homo sapiens)) was “inactive” in each case.

Consider `CNC(=O)CSP(=S)(OC)OC`, for which the Potency result in experiment [1], in experiment [2], in experiment [3], in experiment [4], in [5] and in [16] was “inactive” throughout. In addition, the Potency entry in experiment [9], in experiment [18], in experiment [10], in [11], in experiment [12] and in experiment [13] was “inactive” each time. Moreover, the Potency entry (in experiment [14]; in experiment [17]; in experiment [15]; in the experiment with Aromatase (Homo sapiens)) was “inactive” in each case.

Take `CN(C)c1ccccc1`: the Potency entry in experiment [1], in [2], in experiment [3], in [4], in experiment [5] and in experiment [16] was “inactive” each time. Besides, the Potency entry in experiment [9], in experiment [10] and in experiment [15] was “inactive” throughout.

Turning to `COP(=S)(OC)Oc1ccc(S(=O)(=O)N(C)C)cc1`, the Potency result in [1], in experiment [5], in experiment [19], in experiment [6], in experiment [16] and in experiment [9] was “inactive” each time. Moreover, the Potency result in experiment [10], in experiment [11], in [12], in [13], in experiment [14] and in [17] was “inactive” throughout. Further, the Potency result in [15] was “inactive”. Moreover, the Potency was 19.3 µM (active) in experiment [2]; “inactive and 24.3 µM (active)” in experiment [3]; “inactive and 34.4 µM (active)” in [4]; “inactive and 61.1 µM (active)” in experiment [8]; “inactive and 61.1 µM (active)” in the experiment with Aromatase (Homo sapiens). In [7] (at 70.3 µM (top of the series)), the activity change was -0.992% (inactive) and -9.46% (inactive).

On to `C=CC(=O)OCC(CC)(COC(=O)C=C)COC(=O)C=C`, for which the Potency is 12.6 µM (active) and 11 µM (active) in experiment [1]; 2.8 µM (active) and 3.06 µM (active) in experiment [2]; 1.58 µM (active) and 3.06 µM (active) in experiment [3]; 2.5 µM (active) and 2.43 µM (active) in experiment [4]; 7.97 µM (active) and 12.3 µM (active) in [5]; 4.48 µM (active) in experiment [19]. Moreover, the Potency was 62.8 µM (active) and 30.6 µM (active) in experiment [16]; 8.87 µM (active) and 6.86 µM (active) in [8]; 4.99 µM (active) and 6.86 µM (active) in experiment [9]; 3.15 µM (active) and 4.33 µM (active) in experiment [18]; 56.4 µM (active) and 54.9 µM (active) in experiment [12]; 22.5 µM [inconclusive] (active) and 9.77 µM [inconclusive] (active) in experiment [13]. Besides, the Potency was 79 µM (active) and 54.5 µM (active) in experiment [15]; 4.99 µM (active) and 6.86 µM (active) in the experiment with Aromatase (Homo sapiens). For the same molecule, the activity change was -11.9% (inactive) in experiment [7] (at 70.3 µM (top of the series)) and -11.2% (inactive) in experiment [7] (at 95 µM (top of the series)). Further, the Potency result in [10] was “inactive”.

These data come from PubChem BioAssay (Tox21).
